# From PubChem BioAssay (NCATS)
# A number with no mark means an inactive call. Records with an inconclusive call do not appear. Active and inactive are the calls of the source. The call rests on the fitted dose curve; in most records, active means well fitted inhibition curve with a large enough effect; inconclusive means small, poorly fitted or top-dose-only effect; inactive means flat fitted curve, though single readings scatter.
# Biological target: Phospholipid hydroperoxide glutathione peroxidase GPX4 (Homo sapiens) (UniProt P36969)
# Sequence (P36969 whole entry, looked up): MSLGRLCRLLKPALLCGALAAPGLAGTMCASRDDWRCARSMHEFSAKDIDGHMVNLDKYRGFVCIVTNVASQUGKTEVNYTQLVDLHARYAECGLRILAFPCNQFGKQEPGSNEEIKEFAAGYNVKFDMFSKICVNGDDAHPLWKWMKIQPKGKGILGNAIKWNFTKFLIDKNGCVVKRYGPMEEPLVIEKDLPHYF
# Assay: Primary qHTS Assay for Inhibitors of Recombinant Selenoprotein Glutathione Peroxidase 4 (GPX4) (AID 1845192); further: on the % scale 0 is the no-effect control and ±100 the full control effect; nearly all actives have a fitted effect of over 65% in size
# Conditions: recombinant GPX4, GR-coupled NADPH fluorescence, 15 min; series mostly up to 50 µM; activity change, negative = inhibition: at the top concentration
# Method in brief: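 qHTS, GR-coupled: GPX4 200 nM + cpd 30 min RT → GSH 1 mM, NADPH 0.5 mM, GR 100 nM → CHP 0.5 mM start; fluor 340/450 at t0 and t15 min; no-enzyme wells as control.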
row,Structure (SMILES),"activity change, negative = inhibition"
1,O=C(O)Cc1ccc2oc(-c3ccc(NC(=O)/C=C/c4ccc(Br)cc4)c(F)c3)nc2c1,8.47%
2,COc1ccc(CNC(=O)c2cc(-c3cncc(C)c3)ncc2-c2nccs2)nc1OC,8.5%
3,COc1nc2sc(C(=O)NC3CC3)c(N)c2c(C)c1Cl,-12.5%
4,CC(C)CN(C[C@@H](O)[C@H](Cc1ccccc1)NC(=O)O[C@@H]1CO[C@H]2OCC[C@H]21)S(=O)(=O)c1ccc(N)cc1,-3.43%
5,CCC1C(=O)N(C)c2cnc(Nc3ccc(C(=O)NC4CCC(N5CCN(CC6CC6)CC5)CC4)cc3OC)nc2N1C(C)C (centres undefined),-4.25%
6,CC1CCN(C(=O)CC#N)CC1N(C)c1ncnc2[nH]ccc12 (centres undefined),-6.09%
7,CC(C)C(N)C(=O)OCCOCn1cnc2c(=O)[nH]c(N)nc21 (centres undefined),-15.4%
8,CC[C@]1(O)CC2CN(CCc3c([nH]c4ccccc34)[C@@](C(=O)OC)(c3cc4c(cc3OC)N(C=O)[C@H]3[C@@](O)(C(=O)OC)[C@H](OC(C)=O)[C@]5(CC)C=CCN6CC[C@]43[C@@H]65)C2)C1 (some centres undefined),-11.9% [at 27.8 µM]
9,CCOC(=O)C(CCc1ccccc1)NC(C)C(=O)N1C(=O)N(C)CC1C(=O)O (centres undefined),17.9%
10,COc1cc2oc(-c3ccc(O)cc3O)cc2c(OC)c1CC=C(C)C,-26.5% [at 27.8 µM]
11,CNC(=O)c1cccc(-c2ccc3c(N4CCOC[C@@H]4C)nc(N4CCOC[C@@H]4C)nc3n2)c1,-24.9%
12,COc1ccc(C2=N[C@@H](c3ccc(Cl)cc3)[C@@H](c3ccc(Cl)cc3)N2C(=O)N2CCNC(=O)C2)c(OC(C)C)c1,-19.8%
13,CC(C)CC1NC(=O)C(C)NC(=O)C(CC(C)C)OC(=O)CCCNC1=O (centres undefined),-11.9% [at 27.8 µM]
14,CC1=C(/C=C/C(C)=C\C=C\C(C)=C/C(=O)O)C(C)(C)CCC1,13.2%
15,COc1c/c(=C2\C=c3ccccc3=N2)[nH]/c1=C\c1[nH]c(C)cc1C,-2.78%
16,Cc1nc([C@](C)(O)CO)sc1-c1cnc(N)c(O[C@H](C)c2cc(F)ccc2-n2nccn2)c1,-13.1%
17,CCOC(=O)C(CCc1ccccc1)NC1CSC(c2cccs2)CN(CC(=O)O)C1=O (centres undefined),2.47%

# Biological target: Luciferin 4-monooxygenase (Photinus pyralis) (UniProt P08659)
# Assay: Primary firefly luciferase (FLuc) qHTS assay for identification of artifact compounds. (AID 1845220); further: nearly all actives have a fitted effect of over 60% in size; further: potency means the concentration at half of the fitted maximal effect;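 on activity change, negative = inhibition: plate controls were DMSO vehicle for no effect and no enzyme for full effect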
# Conditions: purified firefly luciferase, luminescence, 5 min; series mostly up to 54.1 µM; activity change, negative = inhibition: at the top concentration
# Method in brief: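 qHTS, 15 min compound preincubation with substrate (10 uM luciferin, 10 uM ATP) at RT, then 10 nM FLuc; 5 min; luminescence; % inhibition vs no-enzyme/DMSO controls, 4-parameter Hill fit.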
Structure (SMILES),"activity change, negative = inhibition",outcome,Potency
O=C(O)Cc1ccc2oc(-c3ccc(NC(=O)/C=C/c4ccc(Br)cc4)c(F)c3)nc2c1,-6.04%,–,–
CC1(C)CCCC2(C)C1C(O)C=C(CO)C2(O)CO (centres undefined),4.51%,–,–
COc1ccc(CNC(=O)c2cc(-c3cncc(C)c3)ncc2-c2nccs2)nc1OC,–,inactive,–
COc1nc2sc(C(=O)NC3CC3)c(N)c2c(C)c1Cl,2.68%,–,–
CC(C)CN(C[C@@H](O)[C@H](Cc1ccccc1)NC(=O)O[C@@H]1CO[C@H]2OCC[C@H]21)S(=O)(=O)c1ccc(N)cc1,-9.63%,–,–
COC(=O)c1ccnc(-c2cc(C(=O)NCCc3ccccc3)ccn2)c1,-2.93%,–,–
COc1cc(O)c2c(c1)C1=CC(O)C(O)CC1(C)OC2=O (centres undefined),-5.71%,–,–
C=CC/C=C\C/C=C\CCCCCCCc1cccc(O)c1C(=O)O,3.92%,–,–
Nc1ccc(/C=C/C(=O)NCc2cc3cc(-c4ccc(C(=O)N5CCC(F)(F)CC5)cc4)cc(-c4ccc(F)cc4)c3o2)cn1,–,inactive,–
CC(C)c1cc(C(=O)N2CC[C@@H](NC(=O)C3CC3)C2)n[nH]1,-10.3%,–,–
CCC1C(=O)N(C)c2cnc(Nc3ccc(C(=O)NC4CCC(N5CCN(CC6CC6)CC5)CC4)cc3OC)nc2N1C(C)C (centres undefined),-11.7%,–,–
CC1CCN(C(=O)CC#N)CC1N(C)c1ncnc2[nH]ccc12 (centres undefined),0.135%,–,–
CC(C)C(N)C(=O)OCCOCn1cnc2c(=O)[nH]c(N)nc21 (centres undefined),-5.6%,–,–
CC[C@]1(O)CC2CN(CCc3c([nH]c4ccccc34)[C@@](C(=O)OC)(c3cc4c(cc3OC)N(C=O)[C@H]3[C@@](O)(C(=O)OC)[C@H](OC(C)=O)[C@]5(CC)C=CCN6CC[C@]43[C@@H]65)C2)C1 (some centres undefined),–,inactive,–
CNC(=S)NS(=O)(=O)c1cc(CCNC(=O)c2cc(Cl)ccc2OC)ccc1OC,–,inactive,–
CO/N=C(/C(=O)N[C@@H]1C(=O)N2C(C(=O)O)=C(Cn3ccc(=N)n3CCO)CS[C@H]12)c1csc(N)n1,1.52%,–,–

Structure (SMILES),"activity change, negative = inhibition",outcome,Potency
Cn1cncc1C(N)(c1ccc(Cl)cc1)c1ccc2c(c1)c(-c1cccc(Cl)c1)cc(=O)n2C (centres undefined),–,inactive,–
CC(C)C1=CC2C(CC[C@]2(C)O)[C@](C)(O)CC1 (some centres undefined),–,inactive,–
C=C[C@H]1[C@H](O[C@@H]2O[C@H](CO)[C@@H](O)[C@H](O)[C@H]2O)OC=C(C(=O)OC)[C@H]1C/C=C(/C=O)[C@@H]1C(C(=O)OC)=CO[C@@H](O[C@@H]2O[C@H](CO)[C@@H](O)[C@H](O)[C@H]2O)[C@@H]1C=C,4.04% [at 25.7 µM],–,–
CCOC(=O)C(CCc1ccccc1)NC(C)C(=O)N1C(=O)N(C)CC1C(=O)O (centres undefined),–,inactive,–
COc1cc2oc(-c3ccc(O)cc3O)cc2c(OC)c1CC=C(C)C,-19.8%,–,–
CNC(=O)c1cccc(-c2ccc3c(N4CCOC[C@@H]4C)nc(N4CCOC[C@@H]4C)nc3n2)c1,2.15%,–,–
Cc1ccc(NC(=O)Nc2cc(C(F)(F)F)ccc2F)cc1Nc1ccc2c(c1)NC(=O)/C2=C\c1ccc[nH]1,–,inactive,–
COc1ccc(C2=N[C@@H](c3ccc(Cl)cc3)[C@@H](c3ccc(Cl)cc3)N2C(=O)N2CCNC(=O)C2)c(OC(C)C)c1,-10.3%,–,–
CC(C)CC1NC(=O)C(C)NC(=O)C(CC(C)C)OC(=O)CCCNC1=O (centres undefined),-0.323%,–,–
C/C=C/C=C/C(=O)N1CC[C@]23c4ccccc4N[C@H]4N(C)c5cccc6c5[C@@]42CCN([C@H]6C2OC2(C)C)[C@H]13 (some centres undefined),1.77% [at 25.7 µM],–,–
CC1=C(/C=C/C(C)=C\C=C\C(C)=C/C(=O)O)C(C)(C)CCC1,-6.35%,–,–
COc1c/c(=C2\C=c3ccccc3=N2)[nH]/c1=C\c1[nH]c(C)cc1C,–,–,3.38 µM (active)
Cc1nc([C@](C)(O)CO)sc1-c1cnc(N)c(O[C@H](C)c2cc(F)ccc2-n2nccn2)c1,2.39%,–,–
Cc1nc2sc(C(=O)NCc3ccncc3)c(N)c2c(C)c1Cl,-7.73%,–,–
CCOC(=O)C(CCc1ccccc1)NC1CSC(c2cccs2)CN(CC(=O)O)C1=O (centres undefined),-1.99%,–,–
C=C1C(O)CC2C(C(=O)O)=COC(O[C@@H]3O[C@H](COC(=O)/C=C/c4ccc(O)cc4)[C@@H](O)[C@H](O)[C@H]3O)C12 (some centres undefined),–,inactive [at 25.7 µM],–
